Source: PubChem (several laboratories)
This is a sample that favours compounds with a hit; in the whole collection about 6.9% have one here.
SKKanGAS inh: S. pyogenes SKKanGAS growth inhibitors in kanamycin, primary screen, streptokinase expression inhibitor project, SKKanGAS strain, BacTiter-Glo luminescence. 6 h. inhibition, % at 7.5 µM. 300,000 compounds, 1.3% hits. AID 1662, 2009;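 active = mean replicate score, as percent of positive control median, at least 50; inconclusive = mean below 50 but one replicate at or above 50; inactive = mean and every replicate below 50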;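 note: strain carries kanamycin resistance gene driven by streptokinase promoter and grows in 40 µg/ml kanamycin; loss of luminescence reflects streptokinase promoter inhibition or plain growth inhibition; 0% = median of DMSO wells and 100% = positive control at its reference dose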
CSC inhib: cancer stem cell viability inhibitors, primary screen, luminescence | cancer stem cell-like cells viability | inhibition, % at 7.5 µM | 300,000 compounds, 1.1% hits; in the data active = inhibition above about 75%; inconclusive = no clear call, values can overlap the other calls; tested in HMLE shEcad cells
MPTP inh: mitochondrial permeability transition pore inhibitors, primary screen, biochemical, isolated mouse mitochondria, absorbance; Ca2+ swelling absorbance, 30 min; inhibition, % at 10 µM; 360,000 compounds, 1.4% hits;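 active = inhibition of 50% or more, scaled per plate between neutral and stimulator controls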;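 note: 0% = DMSO wells given calcium and 100% = 1 mM EGTA wells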
Mdm2-MdmX inh: inhibitors of human Mdm2-MdmX association, primary screen, cell-based, luminescence, split luciferase, SaOS-2, uHTS | Protein Mdm4 (Homo sapiens) + E3 ubiquitin-protein ligase Mdm2 (Homo sapiens), … | SaOS-2 split-luciferase Mdm2/MdmX complementation | inhibition, % at 8 µM | 330,000 compounds, 3% hits;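 active = inhibition of at least 50% at 8 µM in the primary screen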
Target sequence (O15151 whole entry, looked up): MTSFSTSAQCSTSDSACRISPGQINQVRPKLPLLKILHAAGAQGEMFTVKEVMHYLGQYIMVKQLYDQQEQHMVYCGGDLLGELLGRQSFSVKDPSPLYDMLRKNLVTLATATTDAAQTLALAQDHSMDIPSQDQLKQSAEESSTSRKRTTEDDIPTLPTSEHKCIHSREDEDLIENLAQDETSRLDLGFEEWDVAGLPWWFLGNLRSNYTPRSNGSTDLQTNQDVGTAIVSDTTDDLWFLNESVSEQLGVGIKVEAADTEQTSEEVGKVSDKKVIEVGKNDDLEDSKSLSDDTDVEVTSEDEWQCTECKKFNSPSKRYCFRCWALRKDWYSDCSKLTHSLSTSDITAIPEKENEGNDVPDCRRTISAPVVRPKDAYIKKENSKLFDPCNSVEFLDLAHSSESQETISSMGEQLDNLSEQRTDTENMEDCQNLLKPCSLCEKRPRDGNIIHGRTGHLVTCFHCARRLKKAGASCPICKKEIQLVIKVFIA
Target sequence (Q00987 whole entry, looked up): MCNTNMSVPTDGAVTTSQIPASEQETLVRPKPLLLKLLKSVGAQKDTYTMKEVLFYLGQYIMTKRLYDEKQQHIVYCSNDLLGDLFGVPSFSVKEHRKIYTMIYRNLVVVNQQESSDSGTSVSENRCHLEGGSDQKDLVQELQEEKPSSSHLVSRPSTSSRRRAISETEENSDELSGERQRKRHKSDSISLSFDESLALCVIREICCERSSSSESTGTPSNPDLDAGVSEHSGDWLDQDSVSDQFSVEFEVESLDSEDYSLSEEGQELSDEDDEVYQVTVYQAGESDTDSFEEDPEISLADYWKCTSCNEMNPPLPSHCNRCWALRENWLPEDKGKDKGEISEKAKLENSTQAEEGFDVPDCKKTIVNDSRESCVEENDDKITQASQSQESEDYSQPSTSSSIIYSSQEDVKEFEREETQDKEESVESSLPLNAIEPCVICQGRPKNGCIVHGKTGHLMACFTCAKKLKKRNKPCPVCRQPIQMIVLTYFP
NR3A LBD binder: binders of NR3A ligand-binding domain, primary screen, biophysical, differential scanning fluorimetry, uHTS | Tm shift relative to glycine control, % at 25 µM | Glutamate receptor ionotropic, NMDA 3A (GRIN3A) ligand-binding domain | NR3A LBD differential scanning fluorimetry, Tm shift; 0% = protein alone, 100% = glycine-bound protein | 340,000 compounds, 2.5% hits | AID 1259313, 2017;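 active = melting temperature shift of at least 10% of the positive control shift, at one fixed dose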
Beta cell apopt: inhibitors of cytokine-induced beta cell apoptosis, primary screen, luminescence. AID 435005, 2010. INS-1E cytokine-induced death, ATP luminescence, 48 h; percent of positive-control rescue, neutral wells zero. protection from apoptosis, % (no concentration beside the values). 300,000 compounds, 0.8% hits;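 active = Every replicate reaches about 75%, or at least half do and their mean reaches it too, limit read from the data; inconclusive = At least half of replicates reach the limit but their mean does not; inactive = Under half of replicates reach the limit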;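 note: 0% = cytokine-treated negative control wells and 100% = positive control rescue; higher means more ATP so stronger rescue from cytokine killing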
Mdm2-MdmX conf: Mdm2-MdmX complex disruptors, retested hits, confirmation, luminescence, single concentration; shares compounds with Mdm2-MdmX inh; inhibition, % at 8 µM; Mdm2-MdmX binding, luminescent assay; 10,000 compounds, 55% hits; AID 489028, 2010; in the data active = inhibition above about 40%
Full FLuc ctr: full-length luciferase signal inhibition, confirmation, counter-screen for Mdm2/MdmX interaction inhibitor project, cell-based, single concentration, SaOS-2; shares compounds with Mdm2-MdmX inh; SaOS-2 full-length luciferase counterscreen, luminescence; inhibition, % at 8 µM; 6,200 compounds, 77% hits; AID 504607, 2011;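 active = mean inhibition at 8 µM reaching about 37%, which flags the compound as non-specific, limit read from the data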;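 note: p53-null SaOS-2 cells with luciferase driven by a doxycycline-inducible promoter; compound on cells about two nights before reading with doxycycline added after day one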
* = called active by the depositor; ? = inconclusive; . = no result given.

SMILES	SKKanGAS inh	CSC inhib	MPTP inh	Mdm2-MdmX inh	NR3A LBD binder	Beta cell apopt	Mdm2-MdmX conf	Full FLuc ctr
Cn1cc(S(=O)(=O)NCc2ccc(Cl)cc2)c(=O)n(C)c1=O	-6.8	-11.8	0.8	-13.5	2.4	4.3	.	.
COc1cc(C(=O)Nc2ccc3c(c2)ncn3C)cc(OC)c1OC	-0.7	54.1	-0.6	55.1*	0.2	31.9	55.3*	58.3*
COc1ccc(CNC(=O)CN(C(=O)c2snc(C(N)=O)c2N)c2ccccc2F)cc1	-6.0	-7.6	-2.8	11.7	1.3	-1.1	.	.
CCOCCOC(=O)c1[nH]c2c(c1C)C(=O)CC(c1cccs1)C2 (centres undefined)	0.5	56.7	0.6	53.8*	0.9	23.6	61.4*	91.6*
Cc1ccc(SCCc2cc[n+](CC(=O)c3ccccc3)cc2)cc1	7.8	25.7	1.1	3.6	0.9	-11.7	.	.
O=C(Nc1nnc(-c2cccs2)o1)c1cccc(Oc2ccccc2)c1	.	63.1	-17.4	54.9*	-7.1	0.2	30.6	.
CC(CCc1ccccc1)NC(=O)COC(=O)c1ccc(S(C)(=O)=O)c([N+](=O)[O-])c1 (centres undefined)	0.8	23.4	0.1	81.3*	1.2	-46.0	82.9*	55.0*
COc1ccccc1N1CCN(C(=O)c2ccc3c(Cl)c4c(nc3c2)CCCC4)CC1	24.7	14.8	0.3	64.2*	-4.9	-2.0	20.1	.
COCCNc1nc2c(S(=O)(=O)c3cc(C)ccc3C)nnn2c2ccccc12	11.5	-0.6	15.9	18.6	-6.3	4.5	.	.
N#Cc1ccc(C23CC4(C2)[C@H](CN(P(=O)(c2ccccc2)c2ccccc2)[C@@H]4c2ccccc2)C3c2ccc(Cl)nc2)cc1 (some centres undefined)	9.6	44.3	-0.5	56.1*	-3.4	4.4	24.6	53.7*
Cc1cc(C)n(-c2c(C)[nH]c3ccccc23)n1	-3.8	-18.3	-1.9	14.4	-0.6	4.4	.	.
COc1ccc(/C(N)=N/OC(=O)C2CCC(=O)N2S(=O)(=O)c2ccc(C)cc2)cc1OC (centres undefined)	-0.1	.	0.0	74.0*	0.9	1.0	54.5*	76.2*
COc1ccccc1CNC(=O)c1nn(-c2ccc(C)cc2)c(=O)c2c1c1ccccc1n2C	12.0	0.0	1.4	79.1*	-1.4	11.4	21.4	.
Cc1ccccc1-n1ncc2c1CC(C)(C)CC2NC(=O)CCN1CCCCC1=O (centres undefined)	4.9	-2.9	-0.6	16.0	-0.7	3.1	.	.
COc1ccc(-c2nc(CN3CCC(C(=O)NC4CCN(Cc5ccccc5)CC4)CC3)c(C)o2)cc1OC	-2.0	-11.6	0.2	80.3*	-0.2	10.0	49.4*	54.6*
CC[C@H](CO)Nc1nc(Nc2cccc(Cl)c2)c2ncn(C(C)C)c2n1	16.9	81.5*	0.1	90.3*	-18.8	62.3	71.4*	39.8*
Cc1ccc(NCc2ccc(O)c3ncccc23)cc1C	7.1	-6.2	3.6	77.5*	-5.9	3.6	63.9*	48.3*
O=C(NNc1c2ccccc2nc2ccccc12)C12CC3CC(CC(C3)C1)C2	3.4	6.0	0.8	68.3*	1.2	13.0	3.6	.
O=C(Nc1nc(-c2ccccc2)cs1)C1CCCO1 (centres undefined)	-8.4	.	-0.5	-28.4	2.1	.	.	.
Cc1[nH]c2ccccc2c1CCNC(=O)c1ccc2c(c1[N+](=O)[O-])C(=O)c1ccccc1C2=O	31.7	23.7	-1.1	68.8*	2.1	9.6	20.4	.
CS(=O)(=O)N(CC(=O)Nc1ccc(CC#N)cc1)c1ccc(C23CC4CC(CC(C4)C2)C3)cc1	25.0	38.1	6.0	63.6*	26.3*	87.8*	-5.4	.
CCOc1ccc(NC(=NCc2ccc3c(c2)OCO3)SC2CC(=O)N(c3ccc(OCC)cc3)C2=O)cc1 (centres undefined)	1.6	22.2	1.6	65.6*	2.9	19.3	63.2*	64.5*
COc1ccc(NS(=O)(=O)c2cc3c4c(c2)CCN4C(=O)CC3)cc1OC	1.7	-4.4	2.3	40.8	0.4	5.0	.	.
CCCCCCn1c2c(c(=N)c3c1CCC3)CCC2	12.7	25.5	3.7	67.2*	-2.0	108.6*	60.5*	38.9*
O=C(CC(=O)NCc1ccccc1)NCc1ccccc1	-2.7	-5.1	-0.3	11.1	-0.7	.	.	.
SMILES	SKKanGAS inh	CSC inhib	MPTP inh	Mdm2-MdmX inh	NR3A LBD binder	Beta cell apopt	Mdm2-MdmX conf	Full FLuc ctr
CC(=O)NS(=O)(=O)c1ccc(NC(=O)c2ccc3c(c2)OCO3)cc1	4.0	.	-1.7	5.4	0.9	.	.	.
Cc1ccc(N2CCN(S(=O)(=O)c3c(C)nc4scc(C)n4c3=O)CC2)c(C)c1	4.4	-17.1	-0.3	13.7	-15.1	2.3	.	.
COC(=O)CCc1c(C)c(C(=O)c2cc(OC)c(OC)c(OC)c2)c2ccccn12	-1.4	22.7	0.4	25.7	0.3	-9.7	.	.
COc1ccccc1CC1(C)C(=O)Nc2c(Cl)cccc21 (centres undefined)	.	.	-0.9	.	.	.	.	.
CN(CC1CCCO1)S(=O)(=O)c1ccc(C(=O)Nc2nc(-c3ccccn3)cs2)cc1 (centres undefined)	.	69.6	-1.7	88.8*	-6.2	103.9*	80.3*	27.4
O=C(Cc1ccc(F)cc1)N[C@@H]1c2ccccc2CC[C@@H]1O	.	.	-0.4	-19.0	4.7	.	.	.
CCN(CC(=O)Nc1ccc(NC(C)=O)cc1)C(=O)CCCc1c[nH]c2ccccc12	.	-13.0	0.6	-7.0	0.4	-2.4	.	.
CC(=O)c1ccc(NC(=O)c2cccc(NC(=O)c3ccccc3)c2)cc1	-0.8	.	1.4	-15.0	-8.7	.	.	.
O=C(NCCN1CCOCC1)NC1(C(F)(F)F)Oc2ccc(Cl)cc2O1 (centres undefined)	-3.2	?	0.8	.	5.2	2.2	.	.
Cc1ccc(C2(CCNCc3ccc(N(C)C)cc3)CCOC(C(C)C)C2)cc1 (centres undefined)	-3.1	12.9	4.0	92.5*	0.3	19.3	23.2	.
CCCc1[nH]nc2c1C(c1cccnc1)C(C#N)=C(N)O2 (centres undefined)	1.1	-7.4	-2.4	-8.1	-0.1	-2.7	.	.
Cc1cc(OCC(=O)NNC(=O)c2cccs2)ccc1Br	-2.2	.	0.3	10.4	2.3	3.8	.	.
CCn1ncc(C2=NOC(C(=O)NCc3ccccc3)C2)c1C (centres undefined)	7.4	69.3	-1.8	61.9*	0.1	5.7	52.0*	83.7*
